# Shown are actives, neighbours in structure and some others; about 1.4% of the full set was active somewhere.
# SARS 3CLpro inh – SARS-CoV 3CLpro protease inhibitors, primary screen, biochemical, quenched FRET; actives 0.14% (n = 290,000); recombinant SARS-CoV 3CLpro, quenched FRET peptide cleavage; inhibition, % at 6 µM; Replicase polyprotein 1ab (Severe acute respiratory syndrome coronavirus), P0C6X7; in the data active = inhibition above about 12%
# DUSP3 inh – VHR1 phosphatase inhibitors, primary screen, biochemical, absorbance, uHTS | AID 1654, 2009 | Dual specificity protein phosphatase 3 (Homo sapiens), P51452 | actives 0.52% (n = 290,000) | recombinant VHR phosphatase, pNPP absorbance | inhibition, % at 13.3 µM; in the data active = inhibition above about 50%
# Target sequence (P51452 whole entry, looked up): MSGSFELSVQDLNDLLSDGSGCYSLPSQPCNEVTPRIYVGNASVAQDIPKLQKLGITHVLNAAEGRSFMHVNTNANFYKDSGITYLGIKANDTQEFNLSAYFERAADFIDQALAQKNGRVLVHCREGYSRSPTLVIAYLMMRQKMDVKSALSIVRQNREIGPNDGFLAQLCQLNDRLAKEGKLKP
# BJeLR viability – MLPCN primary cell-based screen for lethality selective to Ras in HRASV12 cells; BJeLR (HRASV12) viability, CellTiter-Glo ATP luminescence, 48 h; inhibition, % (no concentration beside the values); actives 0.17% (n = 300,000); in the data active = inhibition above about 50%
# ugtP null kill – growth inhibition of ugtP-null S. aureus, primary screen, RN4220 ugtP deletion, OD600; 16 h; growth inhibition, % (concentration not given with the values); actives 0.54% (n = 330,000); AID 1259309, 2017; in the data active = growth inhibition above about 68%
# PrPC surface inh – inhibitors of human cell surface prion protein PrPC, primary screen, cell-based, TR-FRET; TR-FRET read-out; inhibition, % at 13.8 µM; actives 0.43% (n = 370,000); in the data active = inhibition above about 24%
# RN4220 kill – growth inhibition of S. aureus RN4220, primary screen, OD600; 16 h; inhibition, % (test concentration not listed); actives 0.33% (n = 330,000); in the data active = inhibition above about 85%
# Numbers stand for hits; - = inactive; . = not tested or not shown.
SMILES,SARS 3CLpro inh,DUSP3 inh,BJeLR viability,ugtP null kill,PrPC surface inh,RN4220 kill
O=C(O)C(Cc1ccccc1)N1C(=O)/C(=C/C=C/c2ccco2)SC1=S (centres undefined),-,-,-,-,-,-
CCN1C(=O)C2C(c3ccc(SC4CCCCC4)c(OC)c3)N3CCC[C@@]3(C(=O)OC)C2C1=O (some centres undefined),.,.,.,-,.,-
CC(=O)c1c(N2CCN(c3cccc(Cl)c3)CC2)nc(=S)n(-c2ccccc2)c1C,-,-,-,82.7,-,-
CC1=NN(c2ccccc2)C(=O)C1=Cc1ccc(Oc2ccc([N+](=O)[O-])cc2[N+](=O)[O-])cc1,.,.,.,-,.,-
COc1ccc(OC)c2[nH]c(=O)c(CCNS(=O)(=O)c3ccc(F)cc3)cc12,-,-,-,-,-,-
O=C(CC(=O)c1cc(Cl)ccc1O)c1ccccc1,-,-,-,100,-,100
Cc1cc(C)cc(OC(=O)CS(=O)c2ccc(C(F)(F)F)cc2[N+](=O)[O-])c1 (centres undefined),-,-,-,-,-,-
Oc1cc2c(cc1C(c1ccc(Cl)c(Cl)c1)N1CCCC1)OCO2 (centres undefined),-,-,-,87,-,-
Cc1csc2nc3cc(C(N)=O)ccc3c(=O)n12,.,-,-,-,-,-
CCCCCC(=O)Nc1cccc(C2=NOC3(C2)CC(C(N)=O)N(C(=O)c2ccccc2)C3)c1 (centres undefined),.,.,.,-,.,-
Cc1ccc(-c2n[nH]c(=O)c3ccccc23)cc1S(=O)(=O)NCCN1CCOCC1,-,-,-,-,-,-
O=c1[nH][nH]c2c(N=Cc3ccccc3O)ccc(F)c12,-,52,.,-,.,-
Cc1cc(C)n(-c2cc(C(=O)O)cc(C(=O)O)c2)n1,-,53,-,-,-,-
Cc1[nH]n(C(N)=S)c(=O)c1N=Nc1cccc(C(F)(F)F)c1,-,-,-,-,-,-
COc1cc(C=CC(=O)O)cc(S(=O)(=O)NCCO)c1OC,.,.,.,-,.,-
C#CCOCCOCCOCCNc1nc(N2CCN(C(=O)Cn3cc(CC(C)O)nn3)CC2)nc(N2CCN(C(=O)C(C(C)CC)n3cc(CCCN=C(N)N)nn3)CC2)n1 (centres undefined),.,.,.,-,.,-
CN1CCCN(C(=O)c2ccc(Br)cc2)CC1,-,-,-,-,-,-
Cc1c(OCC(=O)NC2CC(C)(C)NC(C)(C)C2)ccc2c1oc(=O)c1ccccc12,-,53,-,-,-,-
COc1cccc2sc3cc(NCCC4CCCN4C)ccc3c(=O)c12 (centres undefined),.,.,.,-,.,-
O=C(C1CC1)N(Cc1ccco1)c1nc(-c2ccccc2)cs1,-,-,-,96,-,-
CC[C@@H](C(=O)[C@@H](C)[C@@H](O)[C@H](C)[C@@H]1O[C@@H]([C@@H](CC)C(=O)O)CC[C@@H]1C)[C@H]1O[C@]2(C=C[C@@H](O)[C@]3(CC[C@@](C)([C@H]4CC[C@](O)(CC)[C@H](C)O4)O3)O2)[C@H](C)C[C@@H]1C,.,.,.,.,70,.
Cc1ccc2[nH]c3c(N4CCN(Cc5ccccc5)CC4)ncnc3c2c1,-,-,-,-,29.3,-
Cc1cc(C)n(-c2ccc(Cl)c(C(=O)O)c2)n1,-,-,-,-,-,-
NC1=NC[C@H](Cc2ccc(O)cc2)N1CCCCC1CCCCC1,.,-,-,100,-,100
COc1ccccc1/C=C\C(=O)NCC(=O)N/N=C/c1ccc(O)cc1O,-,56,-,.,-,.
SMILES,SARS 3CLpro inh,DUSP3 inh,BJeLR viability,ugtP null kill,PrPC surface inh,RN4220 kill
CCOC(=O)c1c(C)oc2c1c(C=NCC1CCCO1)c(O)c1ccccc12 (centres undefined),-,50.8,-,.,-,.
CCn1c(=O)c(C(=O)Nc2ccccc2S(N)(=O)=O)c(O)c2ccccc21,-,-,-,-,-,-
COc1ccc(Cc2nc(-c3ccc(NC(=O)c4cccnc4)cc3)no2)cc1,-,-,90,-,-,-
O=C(NN=C1CCCC1)c1cccc(Br)c1,-,54,-,-,-,-
N=c1sccn1Cc1ccc(Cl)cc1Cl,-,-,-,-,-,-
Cc1ccc(OC(=O)CCN2C(=O)c3ccccc3C2=O)cc1C,-,-,-,90,-,-
CCCCCCCOC(=O)C[N+](C)(C)CCOC1CC2CCC1(C)C2(C)C (centres undefined),-,-,-,100,-,100
COc1ccc(S(=O)(=O)/N=C2\C=C(Nc3ccc(O)cc3)C(=O)c3ccccc32)cc1,-,-,51,.,56,.
CC(C)CC1CN=C(N(C)C)N1CC(C)C (centres undefined),.,.,.,-,.,-
CCOC1OC(C(=O)NCc2ccccc2)=CC(C(C)(C)C)C1CCCO (centres undefined),.,.,.,-,.,-
CC(C)c1ccc(NC(=O)C(c2ccc3c(c2)OCO3)N2CCCCC2)cc1 (centres undefined),-,-,-,-,-,-
CC(=O)O[C@H]1C[C@@H]2OC3C=C(C)CCC3(C)[C@@]1(C)[C@@]21CO1 (some centres undefined),.,.,.,.,88,.
Cc1ccc(C(=O)c2cc([N+](=O)[O-])ccc2N2CCCCC2)c(C)c1,-,-,55,-,-,-
COC(=O)C1CC1C(NS(=O)(=O)c1ccccc1)c1ccccc1 (centres undefined),.,.,.,-,.,-
Cc1ccc(Cn2nnc(C(=O)Nc3cc(C)ccc3C)c2N)cc1,-,-,-,-,-,-
COc1ccc(CN2CC(=O)N3C4c5ccccc5OCC4C(c4ccccc4)[C@]3(C)C2=O)cc1 (some centres undefined),.,.,.,-,.,-
c1ccc(-c2csc(Nc3ncccn3)n2)cc1,-,55,-,-,-,-
c1ccc(Nc2scc(-c3ccccc3)[n+]2Cc2ccco2)cc1,-,-,-,-,-,-
O=C(O)c1cc([N+](=O)[O-])ccc1N1CCCCC1,-,-,-,-,-,-
CCC(=O)N(C1=C(NC)C(=O)c2ccccc2C1=O)C(C)C,-,-,-,-,-,-
NC1CCN(c2c(F)cc3c(=O)c(C(=O)O)cn(C4CC4)c3c2Cl)C1 (centres undefined),-,-,-,100.1,-,100.2
CC1CN(C(C)CO)C(=O)c2cccc(NS(=O)(=O)c3ccc(F)cc3)c2OC1CN(C)Cc1ccc(-c2ccccc2)cc1 (centres undefined),.,.,.,-,.,-
CC1CN(c2ccc([N+](=O)[O-])c(NCCOc3ccc(Cl)cc3)c2)CC(C)N1 (centres undefined),-,-,-,-,-,-
CC(C)(C)C(=O)NC(=S)NNC(=O)c1sc2ccccc2c1Cl,-,-,-,97,.,94

# Bioassay records as filed in PubChem BioAssay.
